From PubChem BioAssay (EPA / NIEHS)
The source made the active and inactive calls. Rule for the calls: active = hit-call score of the fitted dose curve at least 0.9, where 1 is the maximum; inactive = score below 0.9.

read-out: Fatty acid synthase (Homo sapiens) (UniProt P49327); assay: LTEA_HepaRG_FASN: Life Technologies and Expression Analysis (LTEA) Assay for Fatty Acid Synthase (FASN) using HepaRG (AID 2283448); settings: mRNA level, 48 h; actives raise or lower the signal
Protocol: LTEA_HepaRG is a cell based, multiplexed-readout assay that uses HepaRG, a human liver cell line, with measurements taken at 48 hours after chemical dosing on a 96-well plate.LTEA_HepaRG_FASN is one of 102 assay component(s) measured in the LTEA HepaRG cell culture assay. It is a marker of Steatosis.Data from the assay component LTEA_HepaRG_FASN was analyzed into 1 endpoint. This assay endpoint, LTEA_HepaRG_FASN, was analyzed with bidirectional fitting relative to DMSO as the negative control and baseline of activity. Using a type of inducible reporter, measures of mRNA induction for gain or loss-of-signal activity can be used to understand regulation of transcription factor activity. To generalize the intended target to other relatable targets, this assay endpoint is annotated to the lyase intended target family, where the subfamily is fatty acid synthase.
A total of 1060 chemcials from the ToxCast library were tested in eight-point concentration-response experiments. Cell culture and cytotoxicity assays were conducted at Thermo Fisher Scientific's Custom Services facility (Madison, WI). A single lot of human HepaRG cells (Thermo Fisher Scientific, Frederick, MD) was used for the cell culture experiments. 96-well format collagen type I coated plates of human HepaRG cells were prepared using established methods. Briefly, cryopreserved HepaRG cells were thawed, plated at a density of approximately 100,000 cells/well in HepaRG Thaw, Plate, and General Purpose media (HPRG770, Thermo Fisher Scientific), and incubated for 48 hours. 0.5% DMSO was selected as vehicle control to balance the requisite need of DMSO in HepaRG cultures to maintain differentiation (for example, baseline metabolism, proportions of hepatocytes vs. cholangiocytes), while enabling further hepatic receptor pathway activation (for example, PXR and CAR) in response to chemical exposure. 48 hours after plating, the culture medium was replaced with HepaRG Serum-Free Incudtion Media. Cells were exposed to each test chemical in duplicate and maintained in CO2 incubators for another 48 hours. Chemical plates were thawed to room temperature and 200x concentrations of treatment groups were prepared. 8-point conentration-reponse curves were made with the highest exposure at 100 uM, followed by half-log dilutions, all in 0.5% DMSO. Each test plate contained variouse controls, induction positive controls (1mM phenobarbital), cytotoxicity positive controls ([…] aflatoxin B1), vehicle controls (0.5% DMSO), and total lysis controls (0.5% DMSO). Cell morphology images were taken using an Essen IncuCyte FLR automated microscope, with six 96-well plates imaged in about 24 minutes. Images were captured and exported and JPEG files. Spent culture media was transfered to black-well plates for the LDH assay, and remaining media was sorted at -80 C for later use. Cells were treated with RLT buffer and frozen until shipped for gene expression analysis. Total RNA was isolated from the cell suspension in 75 uL of Buffer RLT (Qiagen, Germantown, MD 20874) by Quintiles/Expression Analysis (Durham, NC) using a custom isolation procedure. Total RNA from each plate well was transferred to a preamplification plate. Fluidigm's 96.96 Dynamic ArrayTM (Fluidigm, Amsterdam, the Netherlands) technology was used for gene expression analyses by quantitative reverse transcription polymerase chain reaction (qRT-PCR, performed by Quintiles/Expression Analysis, Durham, NC)89. Standard TaqManTM Assays (Applied Biosystems/ThermoFisher Scientific, Foster City, CA) were used to assess the expression of 93 genes selected based on their selectivity and sensitivity to important hepatic receptors known to be modulated by environmental chemicals; importance in human hepatocyte functionality; and hepatotoxicity. […]

Sequence of Fatty acid synthase (Homo sapiens) (P49327 whole entry, looked up): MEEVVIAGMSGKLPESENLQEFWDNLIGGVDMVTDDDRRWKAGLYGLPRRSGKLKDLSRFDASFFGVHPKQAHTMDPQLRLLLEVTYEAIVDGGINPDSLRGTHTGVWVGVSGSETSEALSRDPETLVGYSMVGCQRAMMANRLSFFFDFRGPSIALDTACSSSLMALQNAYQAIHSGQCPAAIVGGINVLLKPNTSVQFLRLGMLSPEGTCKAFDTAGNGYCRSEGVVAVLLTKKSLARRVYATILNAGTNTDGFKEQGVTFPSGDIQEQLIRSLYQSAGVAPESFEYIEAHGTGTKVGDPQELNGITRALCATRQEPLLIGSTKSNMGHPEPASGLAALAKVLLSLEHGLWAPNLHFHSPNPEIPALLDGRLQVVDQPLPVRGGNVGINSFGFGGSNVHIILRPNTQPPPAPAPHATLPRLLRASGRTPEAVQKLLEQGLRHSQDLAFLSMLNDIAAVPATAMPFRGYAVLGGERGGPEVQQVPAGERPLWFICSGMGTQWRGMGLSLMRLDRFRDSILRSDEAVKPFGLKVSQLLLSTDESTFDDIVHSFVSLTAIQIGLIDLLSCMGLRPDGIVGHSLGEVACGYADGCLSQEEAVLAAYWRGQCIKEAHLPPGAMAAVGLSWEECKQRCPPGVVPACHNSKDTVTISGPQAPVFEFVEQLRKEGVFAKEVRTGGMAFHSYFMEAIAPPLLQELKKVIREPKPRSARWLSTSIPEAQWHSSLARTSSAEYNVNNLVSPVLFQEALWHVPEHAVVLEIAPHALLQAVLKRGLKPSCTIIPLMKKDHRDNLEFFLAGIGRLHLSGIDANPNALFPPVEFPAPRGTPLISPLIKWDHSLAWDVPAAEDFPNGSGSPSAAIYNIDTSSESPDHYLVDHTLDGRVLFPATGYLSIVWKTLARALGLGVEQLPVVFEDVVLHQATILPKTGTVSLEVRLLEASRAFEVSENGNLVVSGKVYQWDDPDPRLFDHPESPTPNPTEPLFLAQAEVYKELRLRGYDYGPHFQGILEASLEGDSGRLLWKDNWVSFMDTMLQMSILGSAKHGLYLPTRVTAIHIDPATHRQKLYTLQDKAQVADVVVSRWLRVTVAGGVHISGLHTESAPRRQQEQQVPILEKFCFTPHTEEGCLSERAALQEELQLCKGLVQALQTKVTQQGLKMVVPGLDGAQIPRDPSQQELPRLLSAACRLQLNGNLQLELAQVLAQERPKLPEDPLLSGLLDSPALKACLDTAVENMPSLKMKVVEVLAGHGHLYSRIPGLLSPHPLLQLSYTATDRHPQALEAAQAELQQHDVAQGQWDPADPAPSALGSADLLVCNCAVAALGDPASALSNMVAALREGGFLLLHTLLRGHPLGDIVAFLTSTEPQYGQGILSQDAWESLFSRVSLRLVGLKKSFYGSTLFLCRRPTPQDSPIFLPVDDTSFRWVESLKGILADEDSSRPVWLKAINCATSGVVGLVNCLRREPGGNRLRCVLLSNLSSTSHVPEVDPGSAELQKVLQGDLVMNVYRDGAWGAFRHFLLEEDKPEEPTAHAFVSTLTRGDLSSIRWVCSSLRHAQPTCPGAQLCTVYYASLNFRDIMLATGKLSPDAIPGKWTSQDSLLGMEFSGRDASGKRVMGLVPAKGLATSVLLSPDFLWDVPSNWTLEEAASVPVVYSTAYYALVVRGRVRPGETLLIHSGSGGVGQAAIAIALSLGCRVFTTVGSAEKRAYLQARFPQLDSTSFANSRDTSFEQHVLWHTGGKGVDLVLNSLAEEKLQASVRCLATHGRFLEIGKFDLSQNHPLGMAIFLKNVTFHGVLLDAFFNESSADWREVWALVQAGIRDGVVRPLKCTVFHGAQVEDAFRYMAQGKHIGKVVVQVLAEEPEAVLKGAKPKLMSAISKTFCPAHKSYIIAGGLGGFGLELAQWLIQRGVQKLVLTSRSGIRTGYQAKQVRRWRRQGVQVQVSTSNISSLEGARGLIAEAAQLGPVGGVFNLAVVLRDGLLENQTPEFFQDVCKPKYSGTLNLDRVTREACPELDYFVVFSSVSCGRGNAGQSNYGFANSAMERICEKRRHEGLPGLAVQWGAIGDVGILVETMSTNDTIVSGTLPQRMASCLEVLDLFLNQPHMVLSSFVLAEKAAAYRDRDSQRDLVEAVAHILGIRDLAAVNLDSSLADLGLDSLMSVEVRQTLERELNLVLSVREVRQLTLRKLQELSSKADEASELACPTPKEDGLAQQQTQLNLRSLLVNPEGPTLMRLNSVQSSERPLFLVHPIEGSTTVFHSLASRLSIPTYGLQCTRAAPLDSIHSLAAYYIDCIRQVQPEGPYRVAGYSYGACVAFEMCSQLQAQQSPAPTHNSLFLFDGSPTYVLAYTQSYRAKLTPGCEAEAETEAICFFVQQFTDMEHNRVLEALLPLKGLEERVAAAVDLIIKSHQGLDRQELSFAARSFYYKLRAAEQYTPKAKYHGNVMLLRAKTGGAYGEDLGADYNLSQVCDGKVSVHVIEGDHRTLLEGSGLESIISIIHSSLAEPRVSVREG

SMILES | outcome | AC50
CCOc1nc(F)cc2nc(S(=O)(=O)Nc3c(Cl)cccc3Cl)nn12 | inactive | –
CC(C)=CC1C(C(=O)OCc2coc(Cc3ccccc3)c2)C1(C)C (stereo not given) | inactive | –
COC(=O)c1c(C(F)F)nc(C(F)(F)F)c(C2=NCCS2)c1CC(C)C | inactive | –
Cn1c(-c2ccccc2)cc(-c2ccccc2)[n+]1C | – | 11.7 µM (active)
CCNP(=S)(OC)O/C(C)=C/C(=O)OC(C)C (stereo not given) | – | 36.3 µM (active)
CC1(C)C(C=C(Cl)Cl)C1C(=O)OC(C#N)c1cccc(Oc2ccccc2)c1 (stereo not given) | inactive | –
CCC(C)n1c(=O)[nH]c(C)c(Br)c1=O (stereo not given) | – | 14.1 µM (active)
CSC(=O)c1c(C(F)F)nc(C(F)(F)F)c(C(=O)SC)c1CC(C)C | inactive | –
CCCN(CC)CC1COC2(CCC(C(C)(C)C)CC2)O1 (stereo not given) | – | 0.274 µM (active)
COP(=S)(OC)Oc1ccc([N+](=O)[O-])c(C)c1 | inactive | –
Clc1nc(Cl)nc(Nc2ccccc2Cl)n1 | inactive | –
COP(=S)(OC)SCn1nnc2ccccc2c1=O | inactive | –
Cc1c(COC(=O)[C@@H]2[C@H](/C=C(\Cl)C(F)(F)F)C2(C)C)cccc1-c1ccccc1 | inactive | –
COC(=O)NC(=S)Nc1ccccc1NC(=S)NC(=O)OC | inactive | –
CCN(CC)C(=O)C(C)Oc1cccc2ccccc12 (stereo not given) | inactive | –
CN/C(=N\[N+](=O)[O-])NCc1cnc(Cl)s1 | – | 50 µM (active)
COC(=O)N(C(=O)N1CO[C@@]2(C(=O)OC)Cc3cc(Cl)ccc3C2=N1)c1ccc(OC(F)(F)F)cc1 | – | 18.8 µM (active)
O=C(Nc1ccccc1-c1ccc(Cl)cc1)c1cccnc1Cl | inactive | –
COc1ccc(-c2ccccc2)cc1NNC(=O)OC(C)C | inactive | –
COCC(C)N(C(=O)CCl)c1c(C)csc1C (stereo not given) | inactive | –

SMILES | outcome | AC50
COc1cc(OC)nc(NC(=O)NS(=O)(=O)c2ncccc2OCC(F)(F)F)n1 | inactive | –
Cc1cc(C)nc(Nc2ccccc2)n1 | inactive | –
CNC(=O)N(C)c1nnc(C(C)(C)C)s1 | inactive | –
CC(C)N1C(=O)c2ccccc2NS1(=O)=O | inactive | –
COCC(=O)N(c1c(C)cccc1C)C(C)C(=O)OC (stereo not given) | inactive | –
OC(c1ccc(Cl)cc1)(c1ccc(Cl)cc1)C(Cl)(Cl)Cl | – | 34.8 µM (active)
CC(C)Oc1cccc(NC(=O)c2ccccc2C(F)(F)F)c1 | – | 65.2 µM (active)
CCOc1cc(C(C)(C)C)ccc1C1COC(c2c(F)cccc2F)=N1 (stereo not given) | inactive | –
CCSC(=O)N1CCCCCC1 | inactive | –
CC(C)(C)C(=O)C(Oc1ccc(Cl)cc1)n1cncn1 (stereo not given) | – | 50 µM (active)
CCCCC(C#N)(Cn1cncn1)c1ccc(Cl)cc1 (stereo not given) | – | 22.1 µM (active)
CCOP(=S)(OCC)Oc1nc(Cl)n(C(C)C)n1 | – | 30.5 µM (active)
Clc1cccc(C(Cl)(Cl)Cl)n1 | inactive | –
C=CCOC(=O)C(C)(C)OC(=O)c1cc(-n2c(=O)cc(C(F)(F)F)n(C)c2=O)ccc1Cl | inactive | –
CCCCC(O)(Cn1cncn1)c1ccc(Cl)cc1Cl (stereo not given) | – | 85.7 µM (active)
O=c1n(Cl)c(=O)n(Cl)c(=O)n1Cl | inactive | –
CS(=O)(=O)c1ccc(C(=O)C2C(=O)CCCC2=O)c([N+](=O)[O-])c1 | inactive | –
Cc1ccc(N=CN(C)C=Nc2ccc(C)cc2C)c(C)c1 | inactive | –
CCOP(=O)(OCC)Oc1nc(Cl)c(Cl)cc1Cl | – | 60.2 µM (active)
CC1(C)CCC(=Cc2ccc(Cl)cc2)C1(O)Cn1cncn1 (stereo not given) | – | 6.85 µM (active)
